Many of the other results were omitted from the sample, so hits are more common in it than they were.
IDE exosite inh – insulin-degrading enzyme (human) exo-site inhibition | P14735 | purified IDE, FL-6b probe fluorescence polarization; hits give low values | z-score at 20 µM | 6.3% of 17,000 active;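 active = z-score of -3 or lower, meaning strong loss of probe binding signal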;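 also: His-tagged human IDE residues 42-1019 made in E. coli with 30 nM FL-6b probe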
Target sequence (P14735 42-1019 limits assumed): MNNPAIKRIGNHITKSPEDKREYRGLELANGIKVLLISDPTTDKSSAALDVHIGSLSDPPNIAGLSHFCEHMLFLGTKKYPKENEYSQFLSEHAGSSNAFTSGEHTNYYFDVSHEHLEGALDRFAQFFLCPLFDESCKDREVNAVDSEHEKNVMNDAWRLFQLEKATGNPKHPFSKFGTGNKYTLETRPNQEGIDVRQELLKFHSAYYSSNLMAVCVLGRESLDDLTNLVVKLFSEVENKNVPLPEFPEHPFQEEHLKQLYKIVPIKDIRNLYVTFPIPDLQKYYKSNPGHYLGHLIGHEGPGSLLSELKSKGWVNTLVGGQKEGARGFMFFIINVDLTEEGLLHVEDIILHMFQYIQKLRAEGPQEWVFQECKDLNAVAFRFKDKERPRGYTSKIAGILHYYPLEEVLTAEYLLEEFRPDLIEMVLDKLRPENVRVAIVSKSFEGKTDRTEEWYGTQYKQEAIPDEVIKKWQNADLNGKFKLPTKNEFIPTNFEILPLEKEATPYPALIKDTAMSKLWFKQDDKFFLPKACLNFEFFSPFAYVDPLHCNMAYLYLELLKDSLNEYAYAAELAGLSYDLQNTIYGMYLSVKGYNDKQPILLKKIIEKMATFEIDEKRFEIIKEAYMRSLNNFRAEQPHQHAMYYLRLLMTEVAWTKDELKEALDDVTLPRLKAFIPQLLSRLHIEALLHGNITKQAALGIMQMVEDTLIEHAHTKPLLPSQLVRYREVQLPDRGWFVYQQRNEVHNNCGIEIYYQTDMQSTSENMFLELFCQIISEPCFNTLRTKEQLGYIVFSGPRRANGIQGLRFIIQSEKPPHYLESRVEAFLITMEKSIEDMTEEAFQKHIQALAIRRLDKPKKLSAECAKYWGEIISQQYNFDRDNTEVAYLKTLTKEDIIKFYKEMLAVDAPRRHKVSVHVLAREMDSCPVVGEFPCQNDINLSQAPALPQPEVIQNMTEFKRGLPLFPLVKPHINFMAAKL
* marks the source's active call; other numbers are inactive results; ! = repeats disagree.

SMILES	IDE exosite inh
COc1ccccc1C#Cc1ccc([C@@H]2[C@@H](CO)N(C(=O)C3CCC3)[C@H]2C#N)cc1	-4.2*
COc1ccc(C#Cc2ccc([C@H]3[C@H](CO)N4CCCCN(C)C[C@@H]34)cc2)cc1	0.046
CN1C(=O)c2cc(NC(=O)Nc3ccc(Cl)cc3)ccc2OC[C@H]2O[C@@H](CC(=O)NCCN3CCCCC3)CC[C@@H]21	-4.7*
CC(C)(O)C#Cc1ccc([C@@H]2[C@@H](CO)N3CCCCN(C(=O)c4cccnc4)C[C@H]23)cc1	3.5
C/C=C/c1ccc([C@@H]2[C@@H](CO)N3C(=O)CN(Cc4ccccc4)C[C@@H]23)cc1	0.86
Cc1cccc(-c2ccc([C@@H]3[C@@H](CO)N4C(=O)CN(C(=O)Cc5ccccn5)C[C@H]34)cc2)c1	-5.7*
COCC#Cc1ccc([C@@H]2[C@@H](CO)N3CCCCN(C(=O)NC4CCCC4)C[C@@H]23)cc1	-1
COC(=O)C[C@H]1CC[C@H]2[C@H](COc3ccc(NC(=O)Nc4c(C)noc4C)cc3C(=O)N2C)O1	0.77
COc1cccc(-c2ccc([C@H]3[C@H]4CN(Cc5cncnc5)CCCCN4[C@H]3CO)cc2)c1	-2
COc1ccc2c3c(n(C)c2c1)[C@H](CO)N(Cc1ccccc1Cl)CC31CCN(C(=O)CC2CC2)CC1	-4.1*
COC(=O)c1ccc(CN2CC(=O)N3[C@H](CO)[C@@H](c4ccc(Br)cc4)[C@@H]3C2)cc1	-3.5*
CC(=O)N(C)C[C@H]1[C@@H](c2ccc(-c3ccc(C#N)cc3)cc2)[C@@H](CO)N1C(C)=O	1.3
c1ccc(CN2[C@@H]3CNC[C@H]2C3c2ccc(-c3cccnc3)cc2)nc1 (stereo not given in full)	1.7
Cc1noc(C)c1NC(=O)N(C)C[C@@H]1OCCCC[C@H](C)Oc2ccc(NC(=O)Nc3ccc(C(F)(F)F)cc3)cc2C(=O)N([C@@H](C)CO)C[C@@H]1C	0.88
CN(C)C(=O)c1cccc(-c2ccc([C@@H]3[C@@H](C#N)N(C(=O)C4CC4)[C@H]3CO)cc2)c1	0.87
COCC(=O)Nc1ccc2c(c1)[C@@H]1C[C@H](CC(=O)N[C@H](C)c3ccccc3)O[C@H](CO)[C@@H]1O2	1.1
N#C[C@@H]1[C@H](c2ccccc2-c2ccccc2)[C@H](CO)N1C(=O)Cc1ccncc1	0.41
O=C(C[C@@H]1C=C[C@@H](NC(=O)c2ccncc2)[C@H](CO)O1)NCC1CC1	0.28
CCCNC(=O)N1CC(=O)N2[C@@H](CO)[C@H](c3ccc(-c4ccc(F)cc4)cc3)[C@@H]2C1	-2.7
Cc1ccccc1-c1ccc(C2[C@@H]3CN(S(=O)(=O)c4ccccc4)C[C@H]2N3)cc1 (stereo not given in full)	-10*
COC(=O)[C@H]1[C@H](CO)[C@H]2Cn3c(ccc(-c4ccncc4)c3=O)[C@H]2N1Cc1ccccc1F	0.9
C[C@@H]1CNC(=O)[C@H](Cc2ccc(C(F)(F)F)cc2)CCn2nncc2COC1	1.1
O=C(Nc1ccc(F)cc1)N1[C@@H]2CNC[C@H]1C2c1ccc(-c2cccnc2)cc1 (stereo not given in full)	-0.059
COCC(=O)N1CCCCN2[C@H](CO)[C@H](c3ccc(C#Cc4ccccc4)cc3)[C@H]2C1	-6.3*
O=C(C1CC1)N1CC(=O)N2[C@H](CO)[C@H](c3ccc(-c4cccnc4)cc3)[C@H]2C1	-0.84
SMILES	IDE exosite inh
Cc1ccccc1-c1ccc([C@H]2[C@H](CO)N3C(=O)CN(C(=O)c4ccncc4)C[C@@H]23)cc1	-7.4*
COCC(=O)N1CC(=O)N2[C@H](CO)[C@H](c3ccc(C#CCc4ccccc4)cc3)[C@@H]2C1	-1.6
COc1cccc(-c2ccc(C3[C@@H]4CN(C(=O)C5CCCCC5)C[C@H]3N4)cc2)c1 (stereo not given in full)	-0.31
O=C(C1CCCCC1)N1CC(=O)N2[C@@H](CO)[C@H](c3ccc(C#Cc4cccc(F)c4)cc3)[C@@H]2C1	0.21
CN1C(=O)c2cc(NC(=O)Cc3cccs3)ccc2OC[C@H]2O[C@H](CC(=O)NCc3ccc(-c4ccccc4)cc3)CC[C@H]21	-1.8
CCC(=O)N1CCCCN2[C@@H](CO)[C@@H](c3ccc(-c4cccnc4)cc3)[C@@H]2C1	0.016
O=C(Nc1cccc(F)c1)N1C[C@@H]2N[C@H](C1)C2c1ccc(-c2ccccc2F)cc1 (stereo not given in full)	-0.69
O=S(=O)(c1cccs1)N1CCCCN2[C@@H](CO)[C@H](c3ccc(C4=CCCC4)cc3)[C@@H]2C1	4.9
COc1ccc2c3c(n(C)c2c1)[C@H](CO)N(C(=O)NC(C)C)CC31CCN(Cc2nccs2)CC1	-1.6
COc1ccc2c3c([nH]c2c1)[C@@H](CO)N(C(C)=O)CC31CCN(C(=O)Nc2ccc(F)cc2F)CC1	1.1
O=C(NC1CCCC1)N1CCCCN2[C@H](C1)[C@@H](c1ccc(/C=C/c3ccccc3)cc1)[C@@H]2CO	-9.6*
CC(C)CC#Cc1ccc([C@H]2[C@@H](CO)N3C(=O)CN(C(=O)c4cnccn4)C[C@H]23)cc1	1.5
Cc1cccc(-c2ccc([C@@H]3[C@@H](CO)N4C(=O)CN(C(=O)c5cnccn5)C[C@@H]34)cc2)c1	-18*

Source: PubChem BioAssay
